# Out of some 330,000 compounds screened, about 1,900 (0.58%) were called active. Roughly 4% stayed inconclusive and do not appear here. Not all results are given here. Measured potencies and affinities stand elsewhere. Unmarked numbers belong to inactive results. Rule as the data show it: inconclusive = inhibition above about 70% without an active follow-up result; inactive = below that.
# Test: M. tuberculosis growth inhibition, HTS (AID 449762);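 also: bacterial growth assessed after seven days of incubation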
# Details: M. tuberculosis H37Rv growth inhibition, 7H9 media; at 25 µM; hits give high values
row,SMILES,inhibition
1,OC(CN1CCN(c2ccccc2)CC1)Cn1c2ccccc2c2ccccc21 (stereo unspecified),14.7%
2,CN1CCN(CC(O)Cn2c3ccccc3c3ccccc32)CC1 (stereo unspecified),6.36%
3,Cc1noc(C)c1COC(=O)c1ccc2c(c1)S(=O)(=O)c1ccccc1C2=O,-4.63%
4,Brc1ccc2c(c1)C(c1cccs1)=NNC(c1cccnc1)=N2,1.73%
5,NC(=O)CC(NC(=O)Cc1ccc(Br)cc1)c1ccc(N2CCN(c3ccccn3)CC2)c([N+](=O)[O-])c1 (stereo unspecified),2.89%
6,C[C@H](CO)N1C[C@H](C)[C@@H](CN(C)S(C)(=O)=O)Oc2c(NC(=O)C3CC3)cccc2C1=O,1.46%
7,CCSC1=NC(C)(C)C=C(/C=C/c2ccc(Cl)cc2Cl)N1,46.6%
8,CC(C)SC1=NC(C)(C)C=C(/C=C/c2ccc(Cl)cc2Cl)N1,23.8%
9,COc1ccc(C(=O)Nc2cccc([N+](=O)[O-])c2)cc1Br,-1.62%
10,COc1nccc(-c2ccc(F)cc2)c1C#N,6.03%
11,COc1ccc2c(c1)[nH]c1c(C)nccc12,34.6%
12,COc1ccc2[nH]c3c(Cl)ncnc3c2c1,-0.24%
13,COc1ccc(NC(C)C(=O)N/N=C/c2c(O)ccc3ccccc23)cc1 (stereo unspecified),-2.98%
14,CN(C)S(=O)(=O)N1CCCN(S(=O)(=O)N(C)C)CC1,-7.77%
15,CCCCC(=O)Nc1ccc(C)c(S(=O)(=O)N2CCCCCC2)c1,-1.76%
16,Cc1ccc(NC(=O)Cc2ccc(Cl)cc2)cc1S(=O)(=O)N1CCCCCC1,-4.17%
17,Cc1c(NC(=O)CC2NC(=O)NC2=O)c(=O)n(-c2ccccc2)n1C (stereo unspecified),4.59%
18,Cc1ccc(NC(=O)CSc2nc(N)cc(=O)[nH]2)cc1S(=O)(=O)N1CCCCCC1,-1.26%
19,Cc1ccc(S(=O)(=O)NNC(=O)c2ccc(O)cc2)cc1,9.92%
20,Cc1ccc(C(=O)NNS(=O)(=O)c2ccccc2[N+](=O)[O-])cc1,4.03%
21,C#CC[N+]1(C)C2CCC1CC(O)C2 (stereo unspecified),6.2%
22,COC(=O)/C(=C\c1c(OC)cc(OC)cc1OC)C(=O)c1ccc2c(c1)OCO2,17%
23,CCN1C(=O)CSc2ccc(C(=O)NCc3ccccc3)cc21,-4.41%
24,CC(=O)n1cc(C=C2C(=O)NC(=O)NC2=O)c2ccccc21,6.36%
25,CC(=O)O/C(=C\c1cn(C(C)=O)c2ccccc12)C(=O)O,-13.8%
26,Cc1oc(-c2ccc(Cl)cc2)nc1CS(=O)CC(=O)NC1CCCC1 (stereo unspecified),-1.04%

# Reference: PubChem BioAssay AID449762 (Southern Research Specialized Biocontainment Screening …, 2010)
